Most compounds without a hit are left out; they make up all but 4.7% or so of the library.
Calb FLC: C. albicans growth inhibition with fluconazole, primary screen, CaCi-2 strain, Alamar Blue fluorescence | C. albicans CaCi-2 (fluconazole-resistant clinical isolate) + fluconazole, 48 h | growth inhibition, % (no concentration beside the values) | actives 0.57% (n = 300,000);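 active = growth inhibition above about 58% in most replicates, limit read from the data, passing the limit was not always enough; inconclusive = exactly half the replicates above a set limit; inactive = most replicates below a set limit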;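 also: all wells also contain fluconazole at 8 µg/ml as a sub-toxic cotreatment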
TIM10 inh: growth inhibitors of isogenic TIM10 control yeast, primary screen, counter-screen for tim10-1 yeast inhibitor project, luminescence, uHTS. S. cerevisiae TIM10 strain growth, BacTiter-Glo luminescence, 24 h. inhibition, % at 10 µM. actives 1.4% (n = 330,000). AID 463195, 2010;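 active = inhibition of 40% or more at the single tested concentration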;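 also: wild-type TIM10 isogenic control strain grown at permissive 25 °C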
tim10-1 inh: growth inhibitors of tim10-1 mutant yeast, primary screen, luminescence, uHTS | inhibition, % at 20 µM | actives 2.2% (n = 330,000) | S. cerevisiae tim10-1 ts strain growth, BacTiter-Glo, 24 h | AID 463190, 2010;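 active = inhibition of at least 40%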;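 also: mutant grown at 25 °C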
SKKanGAS inh: S. pyogenes SKKanGAS growth inhibitors in kanamycin, primary screen, streptokinase expression inhibitor project, SKKanGAS strain, BacTiter-Glo luminescence | actives 1.3% (n = 300,000) | AID 1662, 2009 | 6 h | inhibition, % at 7.5 µM;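 active = mean replicate score, as percent of positive control median, at least 50; inconclusive = mean below 50 but one replicate at or above 50; inactive = mean and every replicate below 50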;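 also: strain carries kanamycin resistance gene driven by streptokinase promoter and grows in 40 µg/ml kanamycin; loss of luminescence reflects streptokinase promoter inhibition or plain growth inhibition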
tim23-1 inh: growth inhibitors of tim23-1 mutant yeast, primary screen, luminescence, uHTS; S. cerevisiae tim23-1 growth, BacTiter-Glo luminescence, 24 h; inhibition, % at 20 µM; actives 1.3% (n = 330,000); AID 463212, 2010;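 active = growth inhibition of the mutant yeast at or above 50%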;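 also: temperature-sensitive mutant grown at 25 °C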
PfHsp90 yeast 2: growth inhibition of PfHsp90-expressing yeast, primary screen, antimalarial PfHsp90 inhibitor project, S. cerevisiae, BacTiter-Glo luminescence, single point, set 2 | BacTiter-Glo ATP, 48 h; yeast lacking PDR1 and PDR3 efflux regulators | inhibition, % at 9.4 µM | actives 0.32% (n = 310,000) | AID 504621, 2011;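 active = every replicate shows inhibition above about 80%, whatever the replicate mean, limit read from the data; inconclusive = mean inhibition reaches the set limit but some replicate falls short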
tim10-1 conf: growth inhibitors of tim10-1 mutant yeast, confirmation, single concentration, luminescence, S. cerevisiae | S. cerevisiae tim10-1 ts strain growth, BacTiter-Glo, 24 h | inhibition, % at 20 µM | actives 56% (n = 7,400) | shares compounds with tim10-1 inh | AID 463213, 2010;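 active = inhibition of yeast growth at or above a set limit in either of two repeat tests at 20 µM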;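 also: tim10-1 mutant grown at permissive 25 °C to find synthetic lethal compounds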
Of the large screens only hits and unclear results are named; the others gave an inactive call (follow-up assays come after a bar, where shown).

CCn1c(CN2CCN(c3ccc(Cl)cc3)CC2)nc2ccccc21	tim10-1 inh 52.4 (no result: SKKanGAS inh) | tim10-1 conf 33.6
COc1ccccc1CNC(=O)C(CCSC)NC(=O)c1cccc(S(=O)(=O)N2CCOCC2)c1 (stereo unspecified)	none (no result: Calb FLC, SKKanGAS inh)
CC1CCN(S(=O)(=O)c2ccc3c(c2)NC(=O)CS3)CC1	tim10-1 inh 42 | tim10-1 conf inactive
COC(=O)c1c(NC(=O)C(=O)N2CCOCC2)sc2c1CCCC2	tim10-1 inh 52.0 | tim10-1 conf inactive
CCOC(=O)c1c(NC(C)=O)sc2c(O)c(Br)cc(Br)c12	none (no result: TIM10 inh, tim10-1 inh, tim23-1 inh)
CC(C)C[C@@H](CN)NC(=O)c1nc[nH]c1C(=O)N[C@@H](C)C(=O)CNC[C@H](C)NC(=O)c1nc[nH]c1C(=O)N[C@@H](CC(=O)O)C(=O)O	none (no result: Calb FLC, TIM10 inh, tim10-1 inh, SKKanGAS inh, tim23-1 inh)
COc1ccc(CN2C(=O)C(CC(C)C)Nc3ncnc(N4CCN(c5ccccc5)CC4)c32)cc1 (stereo unspecified)	tim10-1 inh 42.7 | tim10-1 conf inactive
CC1CCCC(NC(=O)CCS(=O)(=O)c2cc3c(cc2Cl)NC(=O)CO3)C1C (stereo unspecified)	none
Cc1cc(S(=O)(=O)NCc2ccccc2)ccc1OCC(=O)NCc1ccncc1	none
Cc1sc2ncnc(SCC(=O)N3c4ccccc4Sc4ccc(Cl)cc43)c2c1C	none
Cc1cccc(NC(=O)c2ccc(S(=O)(=O)N3CCCCC3)cc2)n1	none
Cc1nc2scc(C)n2c(=O)c1S(=O)(=O)N1CCN(c2cccc(C(F)(F)F)c2)CC1	tim10-1 inh 50 | tim10-1 conf 43
O=C(NC(NNc1ccc([N+](=O)[O-])cc1)(C(F)(F)F)C(F)(F)F)c1ccc(F)cc1	none
COC(=O)c1c(C)nc2ccccc2c1C(=O)O	none
CCCCCC(=O)c1c(C)[nH]c(C(=O)OCC)c1C	none
COc1ccccc1C(=O)COC(=O)C1(C)CC1(Cl)Cl (stereo unspecified)	none (no result: Calb FLC, SKKanGAS inh)
C=CCc1cccc(/C=N/NC(=O)CNc2ccccc2)c1O	none
CCN(C(=O)COC(=O)/C=C/c1ccco1)C1CCCCC1	none (no result: Calb FLC, SKKanGAS inh)
Cc1cccc(NC(=S)NNC(=O)c2csc(C(C)C)c2)c1	Calb FLC 92.1, tim10-1 inh 44.4 | tim10-1 conf inactive
COc1ccccc1N1CCN(C(=O)C2c3ccccc3Oc3ccccc32)CC1	tim10-1 inh 45 (no result: PfHsp90 yeast 2) | tim10-1 conf inactive
Cc1ccc(NC2=C(N3CCCCC3)C(=O)c3ccccc3C2=O)cc1	none
CCS(=O)(=O)N1CCN(CC(=O)NC2CCCCC2)CC1	none
O=C(Nc1nc(-c2ccc(Cl)s2)cs1)c1cccs1	tim10-1 inh 41.9 | tim10-1 conf inactive
COc1ccc2ccc(OCC(=O)NCC3CCCO3)cc2c1 (stereo unspecified)	none (no result: Calb FLC, SKKanGAS inh)
Cc1[nH]c(-c2ccc(F)cc2)cc1C(=O)N1CCN(c2ccccc2F)CC1	tim10-1 inh 47 | tim10-1 conf 40
c1cc2c3c(cccc3c1)C(N1CCOCC1)=N2	none
C=CC[C@H](CC(=O)NCCO)C(=O)N[C@@H](COC(=O)[C@H](CC=C)CC(=O)OC(C)(C)C)Cc1ccccc1	none (no result: Calb FLC, SKKanGAS inh)
COc1ccccc1NC(=S)NCCc1ccc(F)cc1	tim10-1 inh 48 | tim10-1 conf inactive
O=C(OCn1nnc2ccccc2c1=O)c1ccc(O)cc1	none
O=C(CSc1ccc(F)cc1)Nc1ccc(C2SCCS2)cc1	none
CN1CC(c2ccccc2Cl)C2(COc3ccccc3C2=O)C12C(=O)Nc1ccccc12 (stereo unspecified)	none
Cc1ccc(-n2ncc3c2CC(C)(C)CC3NC(=O)CCCN2CCCCC2=O)cc1 (stereo unspecified)	none
COC(=O)c1ccc(CN(C)S(=O)(=O)c2cccs2)cc1	none
Cc1ccc(CNc2oc(-c3ccco3)nc2C#N)cc1	none
O=C1NCCc2c1[nH]c1c(Cl)ccc(Cl)c21	tim10-1 inh 42.5 | tim10-1 conf 35.8
COCCCNC(=S)N1CCN(c2nc(-c3ccccc3)cs2)CC1	tim10-1 inh 40 | tim10-1 conf inactive
COc1ncccc1C(=O)NC1CCCc2c1cnn2-c1cc(C)cc(C)c1 (stereo unspecified)	tim10-1 inh 48 | tim10-1 conf inactive
CC(C)C1NC2(C(=O)c3ccccc3C2=O)C2C(=O)N(c3ccc(F)cc3)C(=O)C12 (stereo unspecified)	tim10-1 inh 40.2 | tim10-1 conf 30.3
N#CC1=C(SCC(N)=O)NC2=C(C(=O)c3ccccc32)C1c1ccc(Cl)cc1 (stereo unspecified)	tim10-1 inh 44.3 | tim10-1 conf inactive
NS(=O)(=O)c1cccc(C(=O)OCC(=O)NC2CCCc3ccccc32)c1 (stereo unspecified)	none (no result: Calb FLC, SKKanGAS inh, PfHsp90 yeast 2)
O=C(NCc1nc(-c2ccc(C(F)(F)F)cc2)no1)Nc1ccc(F)cc1F	none
OC1(c2ccc(OC(F)F)cc2)CSC(=Nc2cccnc2)N1C1CC1 (stereo unspecified)	tim10-1 inh 40.6 (no result: Calb FLC) | tim10-1 conf inactive
CC(=C/c1ccccc1)/C=N/n1c(-c2ccncc2)n[nH]c1=S	tim10-1 inh 40 | tim10-1 conf 38
CCNC(=S)N/N=C(\C)c1cccc([N+](=O)[O-])c1	tim10-1 inh 44.3 | tim10-1 conf inactive
CC(=O)N/C(=N\c1nc(C)cc(C)n1)Nc1ccc(Cl)cc1Cl	none
Cc1cc(C)n(-c2ccc(C(=O)OCn3nnc4ccccc4c3=O)cc2)n1	tim10-1 inh 49.2 | tim10-1 conf 41.8
COC(=O)N/N=C/c1cccs1	Calb FLC inconclusive
OCCNc1nc(Nc2ccc(Cl)cc2)nc(N2CCCC2)n1	none
CSc1ccc2nnc(-c3cccc(F)c3)n2n1	tim10-1 inh 48 | tim10-1 conf 41
S=c1nc(-c2ccccc2)[nH]c2ccc(Br)cc12	tim10-1 inh 43 (no result: Calb FLC) | tim10-1 conf inactive
C=C(C)COc1ccc(-c2n[nH]c(C)c2Oc2ccccc2OC)c(O)c1	none
CCCn1cnc2cc(NC(=O)c3ccco3)ccc21	none
CCCS(=O)(=O)N1CCCC(C(=O)NCCc2cccc(C)c2)C1 (stereo unspecified)	none
Cc1cc(C)cc(-n2ncc3c2CCCC3NC(=O)c2csnn2)c1 (stereo unspecified)	tim10-1 inh 41 | tim10-1 conf inactive
CCC(=O)NC(=S)Nc1cccc(NC(=O)c2ccccc2Cl)c1	tim10-1 inh 45 | tim10-1 conf inactive
CC1=NN(c2nc(-c3ccc(F)cc3)cs2)C(=O)C1	none
Cc1cc(Br)ccc1NC(=O)CN(C)C(=O)COc1cccc2c1OC(C)(C)C2	none
